High-throughput results (PubChem BioAssay)
An excerpt weighted towards active compounds, which were near 18% of everything screened.
Six1-Eya2 inh: qHTS Assay for Inhibitors of the Six1/Eya2 Interaction; AlphaScreen GST-Six1/His-Eya2 binding, biochemical; stronger effect = lower value; Homeobox protein SIX1 (Homo sapiens) + Protein phosphatase EYA2 (Homo sapiens), …; 360,000 compounds, 0.56% hits; activity change, % (concentration not given with the values); AID 651725, 2012; in the data active = activity change below about -65%; inconclusive = mostly about -30% to -63%
Target sequence (O00167 whole entry, looked up): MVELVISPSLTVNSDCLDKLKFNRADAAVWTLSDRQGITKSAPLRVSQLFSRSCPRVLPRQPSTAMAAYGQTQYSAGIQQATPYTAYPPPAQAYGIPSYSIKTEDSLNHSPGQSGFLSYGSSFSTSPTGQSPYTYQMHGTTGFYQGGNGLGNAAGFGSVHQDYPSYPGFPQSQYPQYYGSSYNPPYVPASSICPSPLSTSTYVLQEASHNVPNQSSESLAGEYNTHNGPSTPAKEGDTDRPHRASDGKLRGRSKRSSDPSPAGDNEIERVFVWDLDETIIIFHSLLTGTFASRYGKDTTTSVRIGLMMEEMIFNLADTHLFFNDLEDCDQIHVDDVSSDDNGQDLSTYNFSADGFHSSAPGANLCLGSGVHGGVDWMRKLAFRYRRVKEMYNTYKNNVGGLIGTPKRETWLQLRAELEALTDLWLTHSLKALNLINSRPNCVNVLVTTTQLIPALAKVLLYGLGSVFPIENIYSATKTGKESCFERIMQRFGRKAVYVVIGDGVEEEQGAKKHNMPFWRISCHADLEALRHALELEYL
Target sequence (Q15475 whole entry, looked up): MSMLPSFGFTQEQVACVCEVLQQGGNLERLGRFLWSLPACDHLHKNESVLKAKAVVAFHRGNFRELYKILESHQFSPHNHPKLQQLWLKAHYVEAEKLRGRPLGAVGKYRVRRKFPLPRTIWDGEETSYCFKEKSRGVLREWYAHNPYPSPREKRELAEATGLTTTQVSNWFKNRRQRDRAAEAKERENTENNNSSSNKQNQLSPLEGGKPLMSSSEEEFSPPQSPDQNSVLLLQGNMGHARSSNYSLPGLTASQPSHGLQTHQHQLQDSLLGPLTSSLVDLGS
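GST-Six1 + His-Eya2 (5X stock: 250/500 nM); Tris pH 8.0, 300 mM NaCl, 0.05% BSA, 0.02% Tween 20; GSH donor/Ni acceptor beads; 1 h 37 °C dark; AlphaScreen readout.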
IL1B secr inh: qHTS for Inhibitors of Inflammasome Signaling: IL-1-beta AlphaLISA Primary Screen; THP-1 LPS/ATP IL-1B secretion, AlphaLISA, 16 h; stronger effect = lower value; activity change, % at 57.5 µM; 360,000 compounds, 4.7% hits; in the data active = activity change below about -50%; inconclusive = mostly about -30% to -49%
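Secreted IL-1B measured by AlphaLISA bead assay after 16 h compound exposure of THP-1 cells; compounds (final up to 57.5 uM) added 1 h before LPS (250 ng/mL) and ATP (1.25 mM) stimulation; lower signal means less secretion.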
TDP1 cell noCPT: qHTS for Inhibitors of human tyrosyl-DNA phosphodiesterase 1 (TDP1): qHTS in cells in absence of CPT; Potency, µM (doses to about 46.2 µM), for the others: at the highest dose activity change, negative = growth inhibition, actives largely listed as inhibitors; 420,000 compounds, 15% hits; AID 686978, 2013; DT40 Tdp1-/- hTDP1 cells, no CPT, ATP luminescence, 48 h; note: potency is the fitted concentration of half-maximal effect; nearly all actives have a fitted effect of over 55% in size
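DT40 Tdp1-/-;hTDP1 cells, no CPT (DMSO vehicle only), 400 cells/well; compounds pin-transferred; ≥48 hr, 37 °C; CellTiter-Glo 30 min RT dark, luminescence read.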
CtBP-E1A inh: qHTS Assay for Inhibitors of the CtBP/E1A Interaction. 340,000 compounds, 0.49% hits. CtBP / adenovirus E1A interaction (AlphaScreen). AlphaScreen GST-E1A/His-CtBP binding, 1536-well; stronger effect = lower value. AID 651724, 2012. activity change, % (no concentration beside the values); in the data active = activity change below about -65%; inconclusive = mostly about -30% to -63%
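Protein mix (5X: 125 nM each GST-E1A, His-CtBP) was incubated with pinned compound 2 h at 37 deg C in dark, in 50 mM Tris pH 8.0 buffer with 300 mM NaCl. Glutathione donor and nickel acceptor beads followed; AlphaScreen signal read after 1 h.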
TDP1 cell CPT: qHTS for Inhibitors of human tyrosyl-DNA phosphodiesterase 1 (TDP1): qHTS in cells in presence of CPT; chicken DT40 Tdp1-/-;hTDP1 cells + 20 nM CPT, ATP luminescence, 48 h; Potency, µM (highest dose often 46.2 µM), without a hit: top-dose activity change, negative = growth inhibition, actives largely listed as inhibitors; 420,000 compounds, 12% hits; note: potency is the fitted concentration of half-maximal effect; nearly all actives have a fitted effect of over 55% in size
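Chicken DT40 Tdp1-/- cells stably complemented with human TDP1 were seeded at 400 cells/well in medium containing 20 nM camptothecin, exposed to pin-transferred compounds, and grown at 37 °C for at least 48 hr. Viability was read as ATP luminescence.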
TDP1 block: qHTS Assay for Inhibitors of Tyrosyl-DNA Phosphodiesterase (TDP1). AID 485290, 2010. recombinant TDP1, AlphaScreen DNA substrate cleavage. 350,000 compounds, 0.28% hits. Potency, µM (titrated, usually from 130 µM), for the others: top-dose activity change, negative = inhibition, usual class: inhibitors; note: potency is the fitted concentration of half-maximal effect; nearly all actives have a fitted effect of over 40% in size
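Steps: enzyme plus compound, 15 min RT; add biotin/phosphotyrosine-FITC oligonucleotide (15 nM final), react 5 min; add donor/acceptor beads (10 ug/ml final), 10 min; read AlphaScreen. Tdp1 at 1 nM final.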
Starred values were filed as active, the others as inactive; ? = inconclusive; . = no result shown; [ ] = remark or other dose. Unless noted, calls come from the whole dose curve; as a rule, active = well fitted curve in the direction sought with a large enough effect; inconclusive = small, poorly fitted or top-dose-only effect, or another doubt; inactive = no such curve, though single readings can be large; an effect the other way counts as inactive or inconclusive. % is set by controls: 0 for no effect and ±100 for the full control effect.

SMILES	Six1-Eya2 inh	IL1B secr inh	TDP1 cell noCPT	CtBP-E1A inh	TDP1 cell CPT	TDP1 block
CCCCc1c(-c2ccccc2)ncn1CCc1ccccc1OC	-26.4	?	16.4µM*	2.4	?	.
CC1CCN(C(=O)c2ccc(CSc3nc4ccncc4n3Cc3ccc(F)cc3)cc2)CC1	-2.9	-6.7	?	-5.8	23.1µM*	5.3%
Cc1cc(C)c(C2=Nn3c(C)nnc3SC2C)cc1C (stereo not given)	-11.0	26.2	11.6µM*	-1.4	18.4µM*	13.4%[0.0935 µM]
Nn1c(SCC(=O)NCCC2=CCCCC2)nnc1C(F)(F)F	1.4	5.6	-8.6%	7.6	0.7%	5.6%
CCc1ccc(-c2cc(N)n(-c3ccccc3)n2)cc1	-0.9	-22.0	0.4%	-4.8	-18.4%	5.8%
CC(C)CSC1=NSC2=NC(=O)/C(=C\c3cccs3)C(=N)N12	-7.0	-72.5*	20.6µM*	-13.6	?	-5.3%
O=S(=O)(NCC(Nc1ccccc1)c1ccccc1)c1ccc(Cl)cc1 (stereo not given)	-10.2	-79.2*	29.1µM*	-14.6	?	3.0%
CC(C)Cn1c2c(c(O)c(C(=O)Nc3ncccc3O)c1=O)CCCC2	-7.4	20.7	?	-7.2	?	-6.9%
Cc1ccc(-c2nnc(SC(C)C(=O)NCC3CCCO3)nc2-c2ccc(C)cc2)cc1 (stereo not given)	-8.3	?	?	-21.1	?	.
COCC(=O)N/N=C/c1ccc(Sc2nc3ccccc3s2)o1	-6.1	1.2	?	3.6	-18.9%	3.8%
COc1ccc(C2(C)NC(=O)N(CC(=O)c3cc(C)n(C4CC4)c3C)C2=O)cc1OC (stereo not given)	-6.8	6.7	13µM*	-3.5	18.4µM*	4.0%
CCOC(=O)[C@]12CCC=C1N(Cc1cccc3ccccc13)C(=O)[C@H](CC(=O)N1CCC(c3ccccc3)CC1)C2	-18.5	-9.0	?	-3.2	?	.
COc1ccc(S(=O)(=O)NCc2ccccn2)cc1NC(=O)c1ccc(Cl)cc1	4.3	-13.5	16.4µM*	-18.1	?	-3.2%
O=[N+]([O-])c1ccc(S(=O)(=O)Nc2nc(-c3ccccc3)cs2)cc1	5.8	15.3	?	.	?	.
Cc1ccc(NC(=O)CN2C(=O)NC3(CCCc4ccccc43)C2=O)c(Cl)c1 (stereo not given)	-0.6	9.4	?	5.6	-23.2%	-0.6%
Cc1cc(Cl)ccc1OCC(=O)N[C@@H](Cc1ccccc1)c1nc2ccccc2[nH]1	15.0	15.7	16.4µM*	14.0	20.6µM*	5.4%
CCC(C)(CCNC(=O)Cc1ccccc1)c1ccccc1OC (stereo not given)	5.7	?	?	2.5	23.1µM*	.
CC1CCN(S(=O)(=O)c2ccc(Cl)cc2)CC1	12.4	-13.1	-19.4%	11.8	-3.4%	1.0%
Cn1c(N)c(C(=O)c2ccccc2)c(=O)n(C)c1=O	3.3	27.0	9.1%	1.2	-1.2%	6.6%
CC(C)CCn1nc(C(=O)Nc2nc3c(s2)CCCC3)c2ccccc2c1=O	-1.4	.	18.4µM*	-5.1	25.9µM*	0.0%
CC(=O)c1ccc(NC(=O)COC(=O)c2ccccc2Sc2ccccc2C#N)cc1	3.1	-11.1	3.0%	4.5	-7.0%	0.6%
COc1ccc(OCC(O)Cn2c(Nc3cccc(C)c3)nc3c2c(=O)n(C)c(=O)n3C)cc1 (stereo not given)	-17.7	32.8	14.6µM*	-8.1	?	0.0%
CCC(=O)c1ccc(N2CCN(C(=O)c3ccccc3Br)CC2)c(F)c1	0.0	-54.6*	10.3µM*	-8.6	?	0.0%
CNc1cccc(-c2ccccc2C(C)=O)n1	0.5	0.0	-10.9%	0.6	-21.8%	.
Cc1ccc(-n2nnnc2SCC(=O)N(CC(C)C)c2c(N)n(CC(C)C)c(=O)[nH]c2=O)cc1	-1.1	-51.7*	-11.1%	-12.4	20.3%	3.0%
SMILES	Six1-Eya2 inh	IL1B secr inh	TDP1 cell noCPT	CtBP-E1A inh	TDP1 cell CPT	TDP1 block
CC(=O)c1sc2nc(C)c3c(c2c1N)CCCC3	-2.3	.	?	-10.6	0.4%	5.6%
COc1ccc(OC)c(NC(=O)CN2C(=O)COc3ccc(S(=O)(=O)N4CCCC4)cc32)c1	-0.8	-0.6	?	3.5	?	4.2%
Cc1ccc2cc(CN(CC3CCCO3)S(=O)(=O)c3cccc4nsnc34)c(=O)[nH]c2c1 (stereo not given)	-4.1	2.4	18.4µM*	13.0	?	0.0%
CC(=O)OC1CC(C)N(C(=O)c2ccccc2)c2ccc(C)cc21 (stereo not given)	-2.7	-3.4	?	-1.0	?	2.4%
COc1ccc(N2CCN(C(=O)C3CCN(S(=O)(=O)c4ccc5c(c4)oc(=O)n5C)CC3)CC2)cc1	7.1	4.4	9.2µM*	.	?	6.9%
CCOc1ccc(NS(=O)(=O)c2cc(Br)cc3c2N(C(=O)C2CC2)CC3)cc1	.	.	?	.	?	2.9%
Cc1cc(N2CCN(c3ccccc3Cl)CC2)n2cc(-c3ccccc3)nc2n1	-20.8	-59.6*	?	-21.7	?	3.1%
COc1ccc(-n2ncc(C(=O)N3CCN(C4CCCCC4)CC3)c2C2CCN(C(=O)OC(C)(C)C)CC2)cc1	.	.	20.6µM*	.	?	3.2%
Cc1nn(-c2ccccc2)nc1C(=O)Nc1ccc2c(c1)OCCO2	3.7	?	-9.4%	4.0	-24.8%	0.8%
COCCn1c(-c2cccs2)nc2nc3ccccc3nc21	5.0	24.7	?	.	?	-1.9%
Cn1c(=O)n(C)c2cc(N3CCCCC3)c(NC(=O)Nc3ccc(Br)cc3)cc21	.	.	?	.	?	2.1%[12.3 µM]
O=C(C1=C[C@@H](c2ccc(C(F)(F)F)cc2)C[C@@H](OCc2ccc(CO)cc2)O1)N1CCN(Cc2ccc3c(c2)OCO3)CC1	-15.8	-69.6*	20.6µM*	-11.0	20.6µM*	0.0%
COc1ccc(/C=N/NC(=O)c2ccccc2O)cc1CSc1ccccn1	-3.5	0.0	-10.4%	5.4	-5.4%	5.6%
CCc1ccc(-c2cn3c(n2)sc2cc(C(=O)NCC(C)c4ccccc4)ccc23)cc1 (stereo not given)	.	.	-15.0%	.	?	-2.6%
COc1cccc(Nc2nc(C(N)CCc3ccccc3)cs2)n1 (stereo not given)	-18.4	-87.0*	?	?	18.4µM*	.
COc1ccc(C(=O)CC(SCC(NC(C)=O)C(=O)O)c2ccc(Cl)cc2)cc1OC (stereo not given)	-1.5	-88.1*	?	.	14.6µM*	.
COc1ccc(Cl)cc1NC(=O)CN(C)C(=O)c1cccc(-n2cnnn2)c1	-1.6	-11.4	-0.1%	-19.2	-20.0%	-2.9%[56.1 µM]
